Screening results deposited in PubChem BioAssay by several laboratories.
rCAG binder-1 = molecules binding r(CAG) RNA repeats. r(CAG) RNA repeat, TO-PRO-1 dye displacement fluorescence. inhibition, % at 3 µM. 370,000 compounds, 1.3% hits;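 active = inhibition above the plate cutoff, the mean of all test compounds on that plate plus 3 SD, cut at about 35% in these data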;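 also: 0% = DMSO alone and 100% = 100 µM mitoxantrone as full dye displacement; higher means more dye released from RNA so lower well fluorescence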
AHR activator = activators of human aryl hydrocarbon receptor | AHR-responsive luciferase reporter cells, luminescence | activation, % at 5 µM | AID 2796 | 320,000 compounds, 2.5% hits; in the data active = activation above about 47%;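 also: 0% = vehicle wells and 100% = reference agonist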
KLK7 zymogen act = activates the human kallikrein-7 zymogen | purified proKLK7, EDANS-DABCYL substrate fluorescence; 100% is mature enzyme control, 0% vehicle | activation, % at 7 µM | 370,000 compounds, 0.9% hits | P49862 | AID 652039;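 active = activation above the mean of all tested compounds plus 3 SD, computed per campaign excluding outliers beyond control limits, cut at about 13% in these data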
NR3A LBD binder = modulates the human NR3A ligand-binding domain; NR3A LBD differential scanning fluorimetry, Tm shift; 0% = protein alone, 100% = glycine-bound protein; Tm shift relative to glycine control, % at 25 µM; 340,000 compounds, 2.5% hits; AID 1259313;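 active = melting temperature shift of at least 10% of the positive control shift, at one fixed dose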
ADAM17 inh = inhibitors of human ADAM17 | P78536 | recombinant ADAM17, EDANS/DABCYL FRET peptide cleavage | inhibition, % at 6.95 µM | 370,000 compounds, 0.83% hits;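 active = inhibition above the mean of compounds lying between control limits plus 3 SD, set per campaign, cut at about 8.5% in these data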;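 also: 0% = DMSO-only wells as the low control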
Target sequence (P78536 215-824 limits assumed): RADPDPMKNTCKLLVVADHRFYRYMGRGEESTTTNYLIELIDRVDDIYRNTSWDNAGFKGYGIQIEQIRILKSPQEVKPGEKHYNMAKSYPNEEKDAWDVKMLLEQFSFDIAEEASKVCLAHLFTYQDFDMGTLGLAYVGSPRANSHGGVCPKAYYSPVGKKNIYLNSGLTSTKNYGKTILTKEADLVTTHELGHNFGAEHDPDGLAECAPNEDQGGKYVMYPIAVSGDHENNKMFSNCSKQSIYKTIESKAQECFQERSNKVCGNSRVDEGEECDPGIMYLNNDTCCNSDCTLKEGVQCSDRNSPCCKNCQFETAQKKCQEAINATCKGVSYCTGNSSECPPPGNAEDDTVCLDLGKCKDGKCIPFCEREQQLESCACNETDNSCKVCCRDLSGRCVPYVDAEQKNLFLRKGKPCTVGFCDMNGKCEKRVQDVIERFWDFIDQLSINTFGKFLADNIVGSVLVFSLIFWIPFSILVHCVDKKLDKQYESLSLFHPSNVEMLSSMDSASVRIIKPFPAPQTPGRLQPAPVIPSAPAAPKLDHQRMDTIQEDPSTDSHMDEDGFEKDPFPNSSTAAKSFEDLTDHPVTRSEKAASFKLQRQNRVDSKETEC
ADAM10 inh = inhibitors of human ADAM10; O14672; recombinant ADAM10, EDANS/DABCYL FRET peptide cleavage, 3 h; inhibition, % at 7 µM; 370,000 compounds, 0.62% hits;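 active = inhibition above a per-campaign cutoff equal to the mean of compounds falling between control-based bounds plus 3 SD, cut at about 20% in these data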;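 also: 0% = DMSO wells while the 100% control is not disclosed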
rCAG binder conf = r(CAG) RNA repeat binding, confirmation; shares compounds with rCAG binder-1; TO-PRO-1 dye displacement fluorescence; inhibition, % at 3 µM; 4,300 compounds, 70% hits; AID 652065;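 active = inhibition above a per-plate cutoff, the mean inhibition of sample wells plus 3 SD, cut at about 35% in these data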;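 also: loss of TO-PRO-1 fluorescence as compound displaces dye from 1x1 AA loop RNA; 0% = DMSO only wells and 100% = 100 µM mitoxantrone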
DNA CAG counter = DNA CAG dye complex inhibition counter-screen | inhibition, % at 3 µM | 4,300 compounds, 94% hits | d(CAG) DNA oligo TO-PRO-1 dye displacement, fluorescence | AID 652068 | shares compounds with rCAG binder-1;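 active = inhibition above its plate's cutoff, the mean test-well inhibition plus 3 SD, cut at about 4.8% in these data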;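 also: 0% = DNA dye mix with DMSO and 100% = 100 µM mitoxantrone; hits displace the dye from DNA and so lower well fluorescence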
dCAG dye DR = counter-screen for rCAG binders: inhibitors of DNA CAG TO-PRO-1 complex. AID 686960. shares compounds with rCAG binder-1. IC50, µM. DNA CAG/GTC duplex TO-PRO-1 dye displacement fluorescence. 250 compounds, 20% hits; in the data active = IC50 below about 10 µM
dCAG DNA bind = inhibits DNA CAG/GTC TO-PRO-1 complex, rCAG binder counter-screen; d(CAG) DNA duplex TO-PRO-1 dye displacement, fluorescence; shares compounds with rCAG binder-1; AID 720649; IC50, µM; 30 compounds, 80% hits
rCAG binder-2 = binds r(CAG) RNA repeats in late stage dose response | IC50, µM | 30 compounds, 100% hits | r(CAG) RNA TO-PRO-1 dye displacement, fluorescence | shares compounds with rCAG binder-1
* hit, by the source's call; i = inactive; / = no result given. The list is not random: actives were taken first. Their share in the collection is about 7%. Unless noted, no rule for the calls is given here.

SMILES	rCAG binder-1	AHR activator	KLK7 zymogen act	NR3A LBD binder	ADAM17 inh	ADAM10 inh	rCAG binder conf	DNA CAG counter	others
COc1cc(=O)oc(C=O)c1C	-2	/	0	/	0	-10	/	/
O=C(O)/C(=C\c1ccc(Br)cc1)c1ccc(S(=O)(=O)N2CCCCC2)s1	47*	-2	0	-7	-4	-13	67*	25*	dCAG dye DR=i;dCAG DNA bind=8.3*;rCAG binder-2=2.8*
CC1(C(=O)NS(=O)(=O)c2ccc(F)cc2F)CCN1C(=O)c1ccccc1CCc1ccccc1 (stereo not given)	51*	/	0	/	2	1	43*	10*
Cc1nn(-c2ccccc2)c2nc(-c3ccco3)cc(C(=O)O)c12	54*	3	4	1	-104	-68	71*	27*	dCAG dye DR=4.3*;dCAG DNA bind=6.1*;rCAG binder-2=2.5*
COc1ccccc1OCCCOc1ccc(/C=C2\SC(=O)NC2=O)cc1OC	32	6	-1	-5	0	-4	/	/
Cc1noc(NS(=O)(=O)c2ccc(NC(=O)COc3ccc(Cl)cc3Cl)cc2)c1C	77*	-3	0	1	-5	7	70*	22*	dCAG dye DR=i;dCAG DNA bind=3.6*;rCAG binder-2=1.3*
COc1cccc2cc(C(=O)C3=C(O)C(=O)N(c4cc(C)on4)C3c3cccs3)oc12 (stereo not given)	44*	13	2	-9	-4	-16	62*	27*
CCCCOc1ccc(/C=C(\C(=O)O)c2ccc(S(=O)(=O)N3CCCC3)s2)cc1	67*	0	-1	2	-6	-18	66*	28*
CCOC(=O)c1ccc(NC(=O)C(=O)NCCc2ccc(OC)cc2)cc1	-2	3	0	0	-4	-4	/	/
COc1ccc(C(=O)NC(=S)Nc2ccc(S(=O)(=O)Nc3cc(OC)nc(OC)n3)cc2)cc1	58*	4	0	-22	4	19	55*	20*
CN(Cc1nc2ccccc2c(=O)[nH]1)C(=O)c1ccc(S(=O)(=O)N(C)C)cc1	0	-1	0	2	0	6	/	/
CCOc1ccc(-n2c(COc3ccccc3)nnc2SCC(=O)Nc2ccc3c(c2)OCCO3)cc1	6	/	0	/	7	17	/	/
Cc1ccc(-n2c(O)c(C=Nc3ccccc3-c3n[nH]c(=S)[nH]c3=O)c3ccccc3c2=O)c(C)c1	72*	-1	1	-4	-28	-80	88*	57*
Cc1ccccc1OCC(=O)Nc1ccc(C(=O)Nc2ccccc2C(=O)O)cc1	49*	18	0	7	4	7	73*	37*
O=[N+]([O-])c1ccccc1S(=O)(=O)Nc1cccc(-c2ccc(N3CCOCC3)nn2)c1	20	2	0	1	4	-18	/	/
S=C(Nc1cccc(Cl)c1)N1CCN(c2ccccn2)CC1	-1	-3	0	1	1	6	/	/
CCOc1ccc(Br)cc1S(=O)(=O)Nc1cccc(S(=O)(=O)Nc2ccccc2C(=O)O)c1	78*	1	0	1	-4	-1	83*	48*
O=C1N[C@@H](c2ccccc2)COC(=O)[C@@H](Cc2ccc(F)cc2)CC/C=C/C[C@H]1CC(=O)N(CCO)Cc1ccccc1	7	0	0	-4	2	4	/	/
COCCCNC1=C(C#N)C(=O)NC2(CCCC2)S1	3	/	0	/	-8	-11	/	/
Cc1ccc(N=Nc2c(N)[nH]n3c(=O)cc(C)nc23)cc1	12	10	0	1	-1	2	/	/
CC(O)(CS(=O)(=O)Cc1ccccc1)c1ccccc1 (stereo not given)	3	0	0	0	-1	-7	/	/
CCCCC[C@H](C)N1C[C@@H](COCc2ccccc2)Oc2cc(N3CC[C@@H](O)C3)ccc2S1(=O)=O	7	/	0	/	7	7	/	/
C=C1c2cccc(O)c2C(=O)C2C(=O)[C@]3(O)C(=O)C(C(N)=O)C(=O)[C@@H](N(C)C)[C@@H]3[C@@H](O)[C@H]12 (stereo not given in full)	85*	-2	-5	-8	-8	-30	28	10*
Cc1ccc(Cl)cc1NC(=O)c1cc(NC(=O)CCCC(=O)O)ccc1N1CCCCC1	51*	2	2	-2	-2	-3	56*	18*
COc1cc(/C=C(\C#N)C(=O)NCc2ccccc2)ccc1OCc1ccc(C(=O)O)cc1	43*	0	1	0	-16	-13	30	5.9*
SMILES	rCAG binder-1	AHR activator	KLK7 zymogen act	NR3A LBD binder	ADAM17 inh	ADAM10 inh	rCAG binder conf	DNA CAG counter	others
CCc1nnc(NS(=O)(=O)c2ccc(NC(=S)NC(=O)/C=C/c3ccccc3)cc2)s1	87*	-3	0	-7	2	11	85*	50*
CCc1ccc(Nc2nnc(SCC(=O)Nc3ccc(C(=O)O)cc3)s2)cc1	36*	-2	0	-10	-4	6	22	5.0*
COc1cccc(/C=C2\SC(=S)N(NS(=O)(=O)c3ccc(C)cc3)C2=O)c1OC	75*	0	0	/	8	16	66*	28*
Cc1ccccc1/C=N/NC(=O)c1cccnc1	6	40	-1	1	0	1	/	/
CCc1nnc(NS(=O)(=O)c2ccc(N=Cc3c(C)[nH]n(-c4ccc(Cl)cc4)c3=O)cc2)s1	49*	10	0	13*	-2	10	84*	59*
COC(=O)CC1=C(C(=O)OC)C(c2cc(OC)c(OC)cc2OC)C(C#N)=C(N)O1 (stereo not given)	-2	-1	3	-2	-7	-17	/	/
CCOC(=O)C1=C(C)N=c2s/c(=C/c3ccc(OCC(=O)O)c(OC)c3)c(=O)n2C1c1ccc(Cl)cc1 (stereo not given)	44*	-2	-2	3	-2	-10	54*	16*
CCN(CC)c1ccc(/C=N/NC(=O)Cc2nnc(NC(=O)Nc3ccccc3)s2)cc1	60*	24	-3	-2	-20	-46	40*	27*
N#Cc1c(-c2ccccc2)cc(-c2ccccc2)nc1SCC(=O)NCC(=O)O	41*	-1	-1	0	-14	-46	37*	10*
O=c1c(-c2ccc(Br)cc2)coc2c(CN3CCCCC3)c(O)ccc12	-1	/	9	0	-169	-408	/	/
COc1ccc(N(CC(=O)Nc2ccccc2C(=O)O)S(=O)(=O)c2ccc(C)c([N+](=O)[O-])c2)cc1	72*	0	0	-16	-5	-7	54*	17*
